According to the supplement of paper PMC13094657:
± gives the standard deviation of the averaged measurements.

Assays:
[1] = tested on: MDA-MB-231; assay: cell viability relative to vehicle unstimulated control (fraction); higher = more viable cells; conditions: pre-treatment time: 18 h then 24 h IFNg/TNF
[2] = tested on: MDA-MB-231; assay: kynurenine production, fold change vs DMSO IFNg/TNF control; higher = more kynurenine produced (less inhibition); conditions: pre-treatment time: 18 h then 24 h IFNg/TNF
In short: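 After trichloroacetic acid and p-dimethylaminobenzaldehyde treatment, supernatants were read at 492 nm, with 0–100 μM standards. These came from MDA-MB-231 cells (7 × 10^4/well, 96-well plates) pre-treated 18 h with natural products in 0.1% DMSO and then exposed 24 h to IFNγ (1 U/ml) and TNF (6.25 ng/ml) at 37°C. Values for kynurenine production are fold changes over same-plate cytokine-stimulated vehicle wells, averaged over duplicate plates in the first screening round.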
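Wherever cell viability relative to vehicle unstimulated control is given: viability of the cells left after supernatant collection, read with Deep Blue dye added for 4 h, as absorbance at 570 nm minus 600 nm.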

SMILES	cell viability [1]	kynurenine production [2]
CC(=O)O[C@@H]1C[C@H](O)[C@@]23CO[C@@H](O)[C@]1(C)[C@@H]2C[C@@H](O)[C@]1(C)[C@@H]3C(=O)[C@H](OC(C)=O)[C@@]2(C)[C@H](c3ccoc3)C[C@H]3O[C@]321 [Toosendanin] (compound dose: 10 uM)	0.858 ± 0.056	0.206 ± 0.03
C=CC(=C)CCC=C(C)C [Myrcene] (compound dose: 10 uM)	1.02 ± 0.055	0.867 ± 0.1
C/C1=C\C(=O)c2c(C)coc2C/C(C)=C/CC1 [Furanodienone] (compound dose: 10 uM)	0.949 ± 0.065	0.759 ± 0.13
C=C1C(=O)O[C@@H]2C[C@@]3(C)CCCC(=C)[C@@H]3C[C@H]12 [Isoalantolactone] (compound dose: 10 uM)	0.951 ± 0.082	0.255 ± 0.077
C[C@H](CC[C@@H](O[C@@H]1O[C@H](CO[C@@H]2O[C@H](CO)[C@@H](O)[C@H](O)[C@H]2O)[C@@H](O)[C@H](O)[C@H]1O[C@@H]1O[C@H](CO)[C@@H](O)[C@H](O)[C@H]1O)C(C)(C)O)[C@H]1CC[C@@]2(C)[C@@H]3CC=C4[C@@H](CC[C@H](O[C@@H]5O[C@H](CO)[C@@H](O)[C@H](O)[C@H]5O)C4(C)C)[C@]3(C)[C@H](O)C[C@]12C [Siamenoside I] (compound dose: 10 uM)	1.14 ± 0.34	1.1 ± 0.063
COc1c2cc3c(c1OC)CCN(C)[C@@H]3Cc1ccc(cc1)Oc1cc3c(c(OC)c1OC)CCN(C)[C@@H]3Cc1ccc(cc1)O2 [Cycleanine] (compound dose: 10 uM)	0.118 ± 0.0024	0.198 ± 0.023
COC(=O)C1=CO[C@@H](O[C@@H]2O[C@H](CO)[C@@H](O)[C@H](O)[C@H]2O)[C@@H]2[C@@H](C)[C@@H](O)C[C@H]12 [Loganin] (compound dose: 10 uM)	1.05 ± 0.041	1.02 ± 0.18
C/C=C(/C)C(=O)O[C@H]1[C@H](O)[C@]2(COC(C)=O)[C@H](O)C[C@]3(C)C(=CC[C@@H]4[C@@]5(C)CC[C@H](O[C@@H]6O[C@H](C(=O)O)[C@@H](O[C@@H]7O[C@H](CO)[C@@H](O)[C@H](O)[C@H]7O)[C@H](O)[C@H]6O[C@@H]6O[C@H](CO)[C@@H](O)[C@H](O)[C@H]6O)[C@](C)(CO)[C@@H]5CC[C@]43C)[C@@H]2CC1(C)C [Isoescin IB] (compound dose: 10 uM)	1.08 ± 0.074	0.802 ± 0.12
COC(=O)C1=CO[C@@H](O[C@@H]2O[C@H](CO[C@@H]3O[C@H](CO)[C@@H](O)[C@H](O)[C@H]3O)[C@@H](O)[C@H](O)[C@H]2O)[C@@H]2C(CO)=CC[C@H]12 [Genipin 1-β-D-gentiobioside] (compound dose: 10 uM)	0.849 ± 0.014	0.718 ± 0.24
O[C@H]1[C@H]2c3cc4c(cc3CN3CCC(=C[C@@H]1O)[C@H]23)OCO4 [Lycorine chloride] (compound dose: 10 uM)	0.582 ± 0.056	0.184 ± 0.072
C[C@@H]1O[C@@H](O[C@@H]2[C@H](O)[C@@H](O)[C@H](O[C@H]3CC[C@@]4(C)C(CC[C@]5(C)C4C=C[C@]46OC[C@@]7(CCC(C)(C)CC74)[C@@H](O)C[C@]65C)C3(C)C)O[C@@H]2CO[C@@H]2O[C@H](CO)[C@@H](O)[C@H](O)[C@H]2O)[C@H](O)[C@H](O)[C@H]1O (stereo partly specified) [Saikosaponin C] (compound dose: 10 uM)	0.928 ± 0.063	1.13 ± 0.18
CC1(C)[C@@H](O)CC[C@]2(C)[C@H]3CC=C4[C@@H]5C[C@@]6(C)C[C@H](OC6=O)[C@]5(C)CC[C@@]4(C)[C@]3(C)CC[C@@H]12 [Wilforlide A] (compound dose: 2 uM)	0.877 ± 0.047	0.834 ± 0.13
C[C@H]1[C@H](C)CC[C@]2(C(=O)O)CC[C@]3(C)C(=CC[C@@H]4[C@@]5(C)CCC(=O)C(C)(C)[C@@H]5CC[C@]43C)[C@H]12 [Ursonic acid] (compound dose: 10 uM)	0.9233 ± 0.0046	0.733 ± 0.12
C[C@@H]1O[C@@H](O[C@H]2[C@H](OC(=O)[C@]34CCC(C)(C)C[C@H]3C3=CC[C@@H]5[C@@]6(C)C[C@H](O)[C@H](O[C@@H]7O[C@H](CO)[C@@H](O)[C@H](O[C@@H]8O[C@H](CO)[C@@H](O)[C@H](O)[C@H]8O)[C@H]7O)C(CO)(CO)[C@@H]6CC[C@@]5(C)[C@]3(C)C[C@H]4O)OC[C@H](O)[C@@H]2O)[C@H](O)[C@H](O)[C@H]1O[C@@H]1OC[C@@H](O)[C@H](O[C@@H]2OC[C@](O)(CO)[C@H]2O)[C@H]1O [Platycodin D2] (compound dose: 10 uM)	0.7561 ± 0.0061	0.301 ± 0.043
C/C1=C/CC[C@H](C)C(=O)C[C@@H](C(C)C)C(=O)C1 [Curdione] (compound dose: 10 uM)	0.926 ± 0.015	1.02 ± 0.059
C=C(C)[C@@H]1CCC2=CC(=O)C[C@@H](C)[C@]2(C)C1 [Nootkatone] (compound dose: 10 uM)	0.9333 ± 0.0022	0.932 ± 0.073
CC(=O)O[C@H]1C(=O)[C@@]2(C)[C@H]([C@H](OC(=O)c3ccccc3)[C@]3(O)C[C@H](OC(=O)[C@H](O)[C@@H](NC(=O)c4ccccc4)c4ccccc4)C(C)=C1C3(C)C)[C@]1(OC(C)=O)CO[C@@H]1C[C@@H]2O [Paclitaxel] (compound dose: 10 uM)	0.827 ± 0.035	0.317 ± 0.017

SMILES	cell viability [1]	kynurenine production [2]
CC1(C)CC[C@]2(C(=O)O)CC[C@]3(C)C(=CC[C@@H]4[C@@]5(C)CC[C@H](O)[C@@](C)(CO)[C@@H]5CC[C@]43C)[C@@H]2C1 [Hederagenin] (compound dose: 10 uM)	1.06 ± 0.2	1.07 ± 0.014
O=C(O)/C=C/c1ccccc1 [Trans-cinnamic acid] (compound dose: 10 uM)	1.02 ± 0.019	0.882 ± 0.022
C=C1CC[C@@H]2[C@](C)(CO[C@@H]3O[C@H](CO)[C@@H](O)[C@H](O)[C@H]3O)CCC[C@@]2(C)[C@@H]1CCC1=CCOC1=O [Neoandrographolide] (compound dose: 10 uM)	0.953 ± 0.034	0.893 ± 0.012
CC1OC2OC3C(OCC(O)C3O)OC(=O)C34CCC(C)(C)CC3C3=CCC5C6(C)CC(O)C(OC7OC(CO)C(O)C(O)C7OC7OCC(OC(=O)CC(C)(O)CC(=O)OC1C(OC1OCC(O)C(O)C1O)C2O)C(O)C7O)C(C)(CO)C6CCC5(C)C3(C)CC4O (stereo unspecified) [Tubeimoside II] (compound dose: 10 uM)	0.387 ± 0.0057	0.21 ± 0.0034
CC(=O)OC/C1=C/[C@H]2[C@@H](OC(=O)/C=C/c3ccccc3)[C@@H](C)C[C@]2(OC(C)=O)C(=O)/C(C)=C/[C@@H]2[C@H](CC1)C2(C)C [Euphorbia factor L7a] (compound dose: 10 uM)	1.086 ± 0.0038	0.948 ± 0.035
CC(C)=CCC[C@](C)(O)[C@@H]1CC=C(C)CC1 [alpha-Bisabolol] (compound dose: 10 uM)	0.9925 ± 0.0046	0.79 ± 0.15
C[C@H](CC[C@@H](O)C(C)(C)O)[C@H]1CC[C@@]2(C)[C@@H]3CC=C4[C@@H](CC[C@H](O[C@@H]5O[C@H](CO)[C@@H](O)[C@H](O)[C@H]5O)C4(C)C)[C@]3(C)[C@H](O)C[C@]12C [Mogroside I E1] (compound dose: 10 uM)	0.906 ± 0.15	0.981 ± 0.35
O=C(/C=C/c1ccc(O)c(O)c1)O[C@H](Cc1ccc(O)c(O)c1)C(=O)O [Rosmarinic acid] (compound dose: 10 uM)	1.11 ± 0.14	0.908 ± 0.18
C=C(C)[C@@H]1CC[C@]2(C)CC[C@]3(C)[C@H](CC[C@@H]4[C@@]5(C)CCC(=O)C(C)(C)[C@@H]5CC[C@]43C)[C@@H]12 [Lupenone] (compound dose: 10 uM)	0.9789 ± 0.0076	0.898 ± 0.16
C[C@]1(O)C[C@@H](O)[C@]2(O)C=CO[C@@H](O[C@H]3O[C@H](CO)[C@@H](O)[C@H](O)[C@H]3O)[C@@H]21 [Harpagide] (compound dose: 10 uM)	1.02 ± 0.016	0.747 ± 0.068
C[C@@H]1CC[C@@]2(OC1)O[C@H]1C[C@H]3[C@@H]4CC=C5C[C@@H](O[C@@H]6O[C@H](CO)[C@@H](O)[C@H](O[C@@H]7O[C@H](CO)[C@@H](O)[C@H](O)[C@H]7O)[C@H]6O[C@@H]6O[C@@H](C)[C@H](O)[C@@H](O)[C@H]6O)CC[C@]5(C)[C@H]4CC[C@]3(C)[C@H]1[C@@H]2C [Gracillin] (compound dose: 10 uM)	0.0777 ± 0.08	0.202 ± 0.016
COc1ccc2cc3[n+](cc2c1OC)CCc1cc2c(cc1-3)OCO2 [Berberine] (compound dose: 10 uM)	0.8829 ± 0.0012	0.807 ± 0.11
CC1(C)CC[C@]2(CO)CC[C@]3(C)C(=CC[C@@H]4[C@@]5(C)CC[C@H](O)C(C)(C)[C@@H]5CC[C@]43C)[C@@H]2C1 [Erythrodiol] (compound dose: 10 uM)	1.08 ± 0.031	0.842 ± 0.14
CC1(C)CC[C@]2(C(=O)O[C@@H]3O[C@H](CO[C@@H]4O[C@H](CO)[C@@H](O)[C@H](O)[C@H]4O)[C@@H](O)[C@H](O)[C@H]3O)CC[C@]3(C)C(=CC[C@@H]4[C@@]5(C)CC[C@H](O[C@@H]6OC[C@H](O)[C@H](O)[C@H]6O)[C@@](C)(CO)[C@@H]5CC[C@]43C)[C@@H]2C1 [Asperosaponin VI] (compound dose: 10 uM)	0.9877 ± 0.0023	0.748 ± 0.087
COc1cc2c(=O)c3c(O)c([C@@H]4O[C@H](CO[C@@H]5OC[C@](O)(CO)[C@H]5O)[C@@H](O)[C@H](O)[C@H]4O)c(O)cc3oc2cc1O [Polygalaxanthone III] (compound dose: 10 uM)	1 ± 0.048	1.01 ± 0.037
COc1ccc2c(c1O)C(Cc1ccc(O)cc1)[N+](C)(C)CC2 (stereo unspecified) [Oblongine] (compound dose: 10 uM)	0.969 ± 0.037	1.03 ± 0.071
